About 1,200 (0.39%) of roughly 310,000 compounds were called active. The list is a sample of the results. Potency and affinity values are given separately. A number with no mark means an inactive call. How the calls were made is not given here.

Large T antigen (Simian virus 40), sequence (P03070 whole entry, looked up): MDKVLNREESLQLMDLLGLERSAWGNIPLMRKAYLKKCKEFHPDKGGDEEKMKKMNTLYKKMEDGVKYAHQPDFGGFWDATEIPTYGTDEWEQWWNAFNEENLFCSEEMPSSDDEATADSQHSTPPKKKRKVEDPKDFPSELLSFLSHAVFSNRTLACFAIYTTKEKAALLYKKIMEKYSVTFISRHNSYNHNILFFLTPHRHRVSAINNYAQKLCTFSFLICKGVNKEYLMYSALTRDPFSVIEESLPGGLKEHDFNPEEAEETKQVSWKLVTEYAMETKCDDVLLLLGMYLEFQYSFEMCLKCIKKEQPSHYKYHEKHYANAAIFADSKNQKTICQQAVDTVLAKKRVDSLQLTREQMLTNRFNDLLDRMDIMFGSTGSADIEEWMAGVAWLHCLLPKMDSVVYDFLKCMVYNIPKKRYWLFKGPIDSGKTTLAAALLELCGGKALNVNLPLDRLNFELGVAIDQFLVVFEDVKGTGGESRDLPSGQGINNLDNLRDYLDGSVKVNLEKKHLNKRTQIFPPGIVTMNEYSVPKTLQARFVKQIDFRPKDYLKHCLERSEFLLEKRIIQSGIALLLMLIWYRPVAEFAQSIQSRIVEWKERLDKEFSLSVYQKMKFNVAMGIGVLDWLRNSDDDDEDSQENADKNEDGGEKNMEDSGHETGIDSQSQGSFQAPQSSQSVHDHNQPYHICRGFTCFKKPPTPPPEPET

This experiment concerns the target Large T antigen (Simian virus 40) (UniProt P03070). The experiment in a line: TAg ATPase/helicase activity blockers – biochemical (AID 1903). Particulars: SV40 large T antigen ATPase/helicase inhibition assay; at 20 µM; hits give high values.
For `CN(C)C(CNC(=O)c1ccc2nc[nH]c2c1)c1ccccc1` (stereo unspecified), the inhibition was 12.7%.
Then `NC1=NC(=O)/C(=C\c2cccs2)S1`, with 16.2%; and `NC1=NC(=O)/C(=C/c2cccs2)S1`, with 3.51%; and `COc1cccc(C(=O)CN(C(=O)c2ccc(Cl)c(Cl)c2)N2C(=O)C3CCCCC3C2=O)c1` (stereo unspecified), with 24.4%.
In the case of `COc1ccccc1C(=O)COC(=O)CCCN=C1NS(=O)(=O)c2ccccc21` it was 11.1%; in that of `Oc1ccc(Br)cc1-c1cc(-c2ccccc2)n[nH]1`, 23.6%; in that of `Nc1cc(-c2ccc(Br)cc2)[nH]n1`, 8.97%.
With `O=C1c2ccccc2CC1Sc1nnc(-c2ccccn2)o1` (stereo unspecified), the inhibition was 13.2%.
In the case of `CCC(Sc1nnnn1-c1ccccc1)C(=O)NC(C)c1ccccc1` (stereo unspecified) it was 1.1%; in that of `c1ccc(Nc2ccccc2)cc1`, 12.1%.
Consider `Cc1ccc(Nc2ccccc2)cc1`, for which the inhibition was 9.98%.
Take `CN(Cc1nc(-c2cnccn2)no1)CC(O)c1ccccc1` (stereo unspecified): the inhibition was 9.11%.
For the molecule `C/C(=N\NC(=O)CSc1nnc(C)s1)c1ccc(O)cc1`, the inhibition was 26.9%.
In the case of `COc1ccc(/C(C)=N\NC(=O)CSc2nnc(C)s2)cc1` it was 4.01%.
With `COc1cc(/C(C)=N\NC(=O)CSc2nc3ccccc3n2C)ccc1O`, the inhibition is 25.3%.
Then `C/C(=N\NC(=O)CSc1nc2ccccc2[nH]1)c1ccncc1`, with 5.69%.
Then `Cc1ccc(CNC(=O)c2nn(C)c(C)c2[N+](=O)[O-])cc1`, with 10.1%.
For `O=S(=O)(NCC1CCCN(Cc2ccccc2O)C1)c1cccc2cccnc12` (stereo unspecified), the inhibition was 21.3%.
Then `S=C(NCCSCc1c(Cl)cccc1Cl)Nc1ccccc1`, with 3.66%; and `O=C(NC(NC1CCS(=O)(=O)C1)C(Cl)(Cl)Cl)c1cccc(Cl)c1` (stereo unspecified), with 26%.
Regarding `S=C(NCc1cccnc1)Nc1ccc2c(c1)OCO2`, the inhibition is 9.73%.
In the case of `c1cc(CNc2ccc3c(c2)OCO3)ccn1` it was 25.9%; in that of `CCN(c1ccc(NC(=O)COC(=O)c2cccs2)cc1)C(C)C`, 25.9%.
Regarding `O=C(COC(=O)c1cccs1)Nc1ccccc1`, the inhibition is -1.96%.
In the case of `COc1cccc(NC(=O)COC(=O)COc2ccccc2[N+](=O)[O-])c1` it was 7.61%.
With `CCN(CC)c1ccc(NC(=O)COC(=O)/C=C/c2nc3ccccc3s2)cc1`, the inhibition was 37.1%.
As for `O=C(COC(=O)c1ccc2ccccc2n1)NCc1ccccc1`, the inhibition is 6.87%.
Take `O=C(COC(=O)COc1ccccc1[N+](=O)[O-])Nc1cccc(Br)c1`: the inhibition was -10.5%.
Then `CCCCCSc1nnc2c(n1)OC(C)N(C(C)=O)c1ccccc1-2` (stereo unspecified), with 5.71%.
For the molecule `N#Cc1nc(COc2ccccc2Cl)oc1NCc1ccco1`, the inhibition was 15.3%.
For `Cc1cc(C)nc(SCCC(=O)Nc2ccccc2)n1`, the inhibition was -11.3%.
Then `COc1cccc2cc(C(=O)NNC(=O)c3ccc(Br)cc3)c(=O)oc12`, with -2.17%; and `COc1ccc(/C=C/C(=O)Nc2cc(S(=O)(=O)N3CCCCC3)ccc2N2CCCCC2)cc1OC`, with -6.48%; and `CC/C(=C\C(=O)c1ccncc1)Nc1ccc(Br)cc1`, with 14.6%.
In the case of `O=C(COc1ccccc1C(=O)N/N=C\c1ccc(O)c(O)c1)N/N=C/c1ccc(O)c(O)c1` it was 2.12%; in that of `O=C(N/N=C/c1cccc(O)c1)N/N=C/c1cccc(O)c1`, 18.6%; in that of `CC(C)(C)c1ccc(/C=N/NC(=O)C2CCCC2)cc1`, 13.3%.
Turning to `COc1ccc2c(c1)c(C(=O)N/N=C/c1cccc(O)c1)c(C)n2C`, the inhibition is 14.4%.
`COc1ccc2c(c1)c(C(=O)N/N=C/c1ccc(OC)c(OC)c1)c(C)n2C`: the inhibition was 13.7%.
Then `Cc1nonc1C(=O)N/N=C/c1ccccc1`, with -0.19%; and `C=C1CC(C(=O)N/N=C/c2ccccc2)C1`, with 5.07%.
As for `Cc1nonc1C(=O)N/N=C/c1cccc(O)c1`, the inhibition is 8.34%.
In the case of `Cc1ccc2[nH]c(=O)c(CN(CC3CCCO3)S(=O)(=O)c3c(C)ccc4nsnc34)cc2c1` (stereo unspecified) it was -0.695%.
Take `CC(C)CC(CO)N1CCN(C(=O)c2ccccc2)CCC1=O` (stereo unspecified): the inhibition was 16.2%.
As to `CSc1ncc(Cl)c(C(=O)Nc2ccccc2[N+](=O)[O-])n1`, the inhibition is 30.7%.
Then `O=C1CC2(CCN(C(=O)c3cccc([N+](=O)[O-])c3)CC2)Oc2ccccc21`, with 22.7%; and `COCc1ccc(C(=O)N2CCCC(Nc3ccc(C(C)C)cc3)C2)o1` (stereo unspecified), with 23.2%; and `CCCC(c1nnnn1Cc1ccco1)N1CCN(c2ccccc2)CC1` (stereo unspecified), with 24%.
Then `Cc1cc(Br)ccc1NC(=O)CN1C(=S)NC(C)(C)CC1C` (stereo unspecified), with 5.62%.
On to `CN1C(=O)c2ccc(C(=O)NCc3ccc4c(c3)OCO4)cc2C1=O`, for which the inhibition was 4.66%.
In the case of `O=C(N/N=C/c1ccc2c(c1)OCO2)C1CC1` it was -8.98%.
For the molecule `O=C(/C(=N/N=C/c1ccc(O)c(O)c1)c1ccccc1)c1ccccc1`, the inhibition is 32.3%.
In the case of `O=C(N/N=C/c1ccsc1)C1CC1` it was 14.3%; in that of `Oc1ccc(/C=N/N(c2ccccc2)c2ccccc2)cc1O`, 20.4%; in that of `Cc1cccc(OCc2nnc(SCC(=O)Nc3ncc(C)s3)o2)c1`, 3.87%.
In the case of `O=C1Nc2ccccc2C1=Nc1ccc(Br)cc1` it was 4.56%; in that of `O=C1Nc2ccccc2/C1=N\N1CCOCC1`, 27.9%.
Then `O=C(O)CCCCCNS(=O)(=O)c1cccc2c1C(=O)c1ccccc1C2=O`, with 27%; and `COc1ccccc1NCCC(=O)O`, with 26.5%.
As to `O=C(NCC(c1ccc(F)cc1)N1CCOCC1)c1cccnc1Sc1ccc(Cl)cc1` (stereo unspecified), the inhibition was 11.1%.
Regarding `Nc1n[nH]c(=S)n1-c1ccc(Cl)cc1`, the inhibition is 5.6%.
On to `CCn1cnc2cc(NCc3ccccc3Cl)ccc21`, for which the inhibition is 21.6%.
Consider `COc1ccccc1-n1cnc2cc(NCc3ccccc3O)ccc21`, for which the inhibition was 33.3%.
Consider `CCCn1cnc2cc(NCc3ccccc3O)ccc21`, for which the inhibition was 33.9%.
For the molecule `CCCn1cnc2cc(NCc3cccc(OC)c3)ccc21`, the inhibition is 36.7%.
Consider `CCCCN(C(=O)CCCSc1nc2ccccc2[nH]1)c1c(N)n(Cc2ccccc2)c(=O)[nH]c1=O`, for which the inhibition was 3.22%.
Turning to `Cc1cccc(N/N=C(\C#N)S(=O)(=O)C(C)(C)C)c1`, the inhibition is 8.77%.
`O=C(O)CCCNC(=O)Cc1ccccc1`: the inhibition is 2.55%.
Take `O=C(Cc1cccs1)NNC(=O)c1ccc(F)cc1`: the inhibition was 8.96%.
In the case of `Cc1cc(Nc2ccccc2Cl)c2ccccc2n1` it was 8.12%; in that of `C=CCOc1ccccc1CNc1ccc2c(c1)OCCO2`, 25.8%.
Then `COc1cccc(CNc2ccc3[nH]c(=O)[nH]c3c2)c1OCc1ccccc1Cl`, with 37%; and `COc1cccc(CNc2ccc(C(=O)O)cc2)c1OCc1ccccc1`, with 7.38%; and `C=CCOc1ccccc1CNc1cccc(F)c1`, with -2.23%.
As for `C=CCOc1c(CNc2cccc(C(=O)O)c2)cccc1OC`, the inhibition is 9.77%.
In the case of `C=CCOc1c(CNc2ccc(C(=O)O)cc2)cccc1OC` it was 9.8%.
`COc1ccc2nc(NC(=O)C3CCN(C(=O)c4ccco4)CC3)sc2c1`: the inhibition is -5.44%.
As for `Cc1ccc(NC(=O)c2ccc(F)cc2)cc1S(=O)(=O)N1CCCCCC1`, the inhibition was 7.24%.
Then `COCCn1c(=O)[nH]c2cc(C(=O)Nc3ccc(OC)c(Cl)c3)ccc2c1=O`, with 4.08%; and `O=c1c(/C=N/Nc2ccccc2)c(Sc2nnnn2-c2ccccc2)nc2ccccn12`, with 0.84%.
Regarding `O=C(O)c1ccccc1N/N=C/c1c(Sc2nnnn2-c2ccccc2)nc2ccccn2c1=O`, the inhibition was 13.1%.
On to `O=C(COc1ccc([N+](=O)[O-])cc1)Nc1ccc2c(c1)nc1n2CCOC1`, for which the inhibition is 14.9%.
Then `Cc1ccc(C(=O)CN(Cc2ccccc2)C2=NCCS2)cc1`, with -1.42%; and `c1ccc2c(c1)C(=Nn1cnnc1)c1ccccc1-2`, with 3.9%.
For `C=CCN1C(=O)/C(=N/n2cnnc2)c2ccccc21`, the inhibition was 25.4%.
As to `O=C(c1ccco1)N1CCC(c2nc3c(nnn3Cc3ccc(F)cc3)c(=O)[nH]2)CC1`, the inhibition was 12.3%.
Take `Cc1ccc(NC(=O)COC(=O)CCC(=O)c2cccs2)cc1S(=O)(=O)N1CCOCC1`: the inhibition is 14.2%.
Then `CC12CC3CC(C)(C1)CC(C(O)CN1CCOCC1)(C3)C2` (stereo unspecified), with 3.1%; and `COc1cc(/C=N/N=C(\N)c2nonc2N)cc(OC)c1O`, with 36.3%.
In the case of `COc1ccc(/C=N/N=C(\N)c2nonc2N)cc1OC` it was 22.7%.
In the case of `N/C(=N\N=C\c1ccc(O)cc1)c1nonc1N` it was 23.1%.
Turning to `N/C(=N\N=C\c1cccc(O)c1)c1nonc1N`, the inhibition is 18.6%.
`CCOC(=O)c1c(NC(=S)N2CCN(C)CC2)sc(C)c1-c1ccccc1`: the inhibition was 9.17%.
For the molecule `CCOC(=O)C1=C(O)C(=O)N(c2ccc(S(N)(=O)=O)cc2)C1c1ccc([N+](=O)[O-])cc1` (stereo unspecified), the inhibition was 5.61%.
Then `Cc1ccc(NC(=O)Cc2ccsc2)cc1Cl`, with 8.34%; and `C=CCC(C#Cc1ccc(C)cc1)N(CC)CC` (stereo unspecified), with 2.04%; and `COCCNC(=O)CN(C(=O)CCC(=O)Nc1ccccn1)c1ccc(F)cc1`, with 2.44%.
For `N#Cc1ccccc1-c1ccccc1C(=O)N1CCCCC1`, the inhibition is 5.76%.
In the case of `O=C(Nc1cccc(O)c1)c1ccc2c(c1)C(=O)N(Cc1ccco1)C2=O` it was 8.23%; in that of `Cc1cccc(C(=O)Nc2ccc(NC(=O)c3ccccc3)cc2)c1`, 2.43%.
Take `Cc1cccc(C(=O)Nc2ccc(C(=O)Nc3ccc(O)cc3)cc2)c1`: the inhibition is 8.66%.
In the case of `CCc1ccc(NC(=O)c2ccc3c(c2)C(=O)N(Cc2ccco2)C3=O)cc1` it was 9.22%; in that of `COc1cc(C(=O)Nc2ccc(C(=O)O)cc2)ccc1OC(C)=O`, 17.2%; in that of `COC(=O)c1ccc(NC(=O)c2ccc(OC(C)=O)c(OC)c2)cc1`, 4.68%.
Turning to `O=C(Nc1ccccc1O)c1ccc2c(c1)C(=O)N(N1C(=O)c3ccccc3C1=O)C2=O`, the inhibition was 5.64%.
With `O=C(Nc1ccc(O)cc1)c1ccc2c(c1)C(=O)N(Cc1ccccc1)C2=O`, the inhibition was 35.7%.

Values taken from PubChem BioAssay AID1903 (Southern Research Specialized Biocontainment Screening …, 2009).
